# Rows were chosen to be rich in hits. Some 12% of all compounds tested hit in one or more screens of this group.
# L3MBTL1 inh: inhibitors of human L3MBTL1. AlphaScreen L3MBTL1–H3K9me1 peptide binding. Potency, µM (top dose mostly 57.1 µM), inactives show top-dose activity, negative = inhibition, hits mostly inhibitors. hit rate 0.66% among 230,000. AID 485360; also: % is scaled to controls: 0 for no effect and ±100 for the full control effect; nearly all actives have a fitted effect of over 60% in size
# Target sequence (Q9Y468 whole entry, looked up): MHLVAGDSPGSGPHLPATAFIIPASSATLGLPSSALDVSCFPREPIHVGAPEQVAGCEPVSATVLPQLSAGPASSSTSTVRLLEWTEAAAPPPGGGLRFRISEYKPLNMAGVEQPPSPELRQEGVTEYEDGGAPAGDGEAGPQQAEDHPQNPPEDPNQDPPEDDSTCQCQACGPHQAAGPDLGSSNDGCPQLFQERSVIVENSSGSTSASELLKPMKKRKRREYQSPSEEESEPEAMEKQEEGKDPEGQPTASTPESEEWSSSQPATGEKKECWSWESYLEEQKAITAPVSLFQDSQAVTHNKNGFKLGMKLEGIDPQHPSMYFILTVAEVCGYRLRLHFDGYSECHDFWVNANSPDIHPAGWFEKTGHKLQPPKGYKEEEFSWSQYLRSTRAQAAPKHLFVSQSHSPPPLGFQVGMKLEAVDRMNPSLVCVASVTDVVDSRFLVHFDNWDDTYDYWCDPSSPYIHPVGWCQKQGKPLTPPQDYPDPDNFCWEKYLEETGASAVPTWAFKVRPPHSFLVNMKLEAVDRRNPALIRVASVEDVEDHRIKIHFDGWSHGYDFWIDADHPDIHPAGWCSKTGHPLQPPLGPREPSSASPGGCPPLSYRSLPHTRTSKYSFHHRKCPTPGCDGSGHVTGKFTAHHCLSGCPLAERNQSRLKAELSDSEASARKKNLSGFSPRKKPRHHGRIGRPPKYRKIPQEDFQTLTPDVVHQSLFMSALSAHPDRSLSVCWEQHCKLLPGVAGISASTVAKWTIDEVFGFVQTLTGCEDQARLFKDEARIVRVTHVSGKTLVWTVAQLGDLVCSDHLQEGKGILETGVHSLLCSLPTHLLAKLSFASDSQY
#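 AlphaScreen assay: L3MBTL1 (50 nM final) was preincubated 30 min at room temperature with biotinylated H3(1-15)K9me1 peptide (75 nM final), then 30 min with library compounds; streptavidin donor and nickel chelate acceptor beads (10 ug/mL final) added, 30 min dark.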
# HP1b chromo inh: inhibitors of HP1-beta chromodomain binding to methylated histone tails; P83916; AlphaScreen HP1-beta / biotin-H3K9me3 peptide binding; Potency, µM (titrated, usually from 114 µM), for the others: at the highest dose activity change, negative = inhibition, usual class: inhibitors; hit rate 0.56% among 390,000; also: nearly all actives have a fitted effect of over 70% in size
#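 Compound inhibition of the preformed complex between 50 nM HP1-beta and 50 nM biotinylated H3K9me3 peptide was read by AlphaScreen. Buffer was PBS pH 7.4 with 0.01% Tween-20. Incubations ran 30 min at room temperature, with 10 ug/mL donor/acceptor beads.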
# BAZ2B block: BAZ2B (human) inhibition; AlphaScreen BAZ2B-H3K14Ac peptide displacement; Potency, µM (titrated, usually from 114 µM), for the others: at the highest dose activity change, negative = inhibition, actives largely listed as inhibitors; hit rate 4.4% among 360,000; also: % is scaled to controls: 0 for no effect and ±100 for the full control effect; nearly all actives have a fitted effect of over 60% in size
#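 AlphaScreen displacement of biotin-H3(5-23)K14Ac peptide (50 nM final) from BAZ2B (50 nM final) in PBS pH 7.4, 0.01% Tween-20; complex preformed 30 min RT, then compounds (top 110 uM) 30 min RT, beads 20 min dark.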
# G9a inh: G9a (human) methyltransferase inhibition. Potency, µM (series often up to 102 µM), without a hit: top-dose activity, negative = inhibition, hits mostly inhibitors. Q96KQ7. hit rate 8.8% among 350,000. G9a H3K9 monomethylation, AlphaScreen, 2 h; also: % is scaled to controls: 0 for no effect and ±100 for the full control effect; nearly all actives have a fitted effect of over 75% in size
#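 Compounds were preincubated with 20 nM G9a for 15 min, after which biotinylated H3K9 peptide (500 nM) and SAM (20 uM) started a 2 h room-temperature reaction. Monomethylated product was quantified by antibody-based AlphaScreen chemiluminescence.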
# JMJD2A Tudor inh: blocks the human JMJD2A Tudor domain | O75164 | AlphaScreen JMJD2A-Tudor / H3K4me3 peptide binding | Potency, µM (highest dose often 114 µM), for inactives: top-dose activity change, negative = inhibition, actives largely listed as inhibitors | hit rate 4.4% among 390,000 | AID 504339; also: % is scaled to controls: 0 for no effect and ±100 for the full control effect; nearly all actives have a fitted effect of over 50% in size
# Sfp PPTase inh: blocks B. subtilis Sfp PPTase activity; Q9F4F7; Biochemical Sfp PPTase activity, qHTS; Potency, µM, inactives show largest response in the series, negative = inhibition, actives largely listed as inhibitors; hit rate 3.5% among 310,000; AID 1490;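 also: the enzyme is Sfp with the accession as filed and its product quenches rhodamine fluorescence; 0% = enzyme reaction without inhibitor and -100% = no enzyme wells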
#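 Compounds were incubated with enzyme (final 15 nM) for 15 min at room temperature before substrate addition started the reaction. Fluorescence at 525 nm excitation, 598 nm emission was recorded immediately and after 30 minutes.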
# * hit, by the source's call; ? = inconclusive; . = not tested or not shown; [ ] = dose if it differs, or a comment. Calls follow the shape of the dose curve; as a rule, active = well fitted curve in the direction sought with a large enough effect; inconclusive = small, poorly fitted or top-dose-only effect, or another doubt; inactive = no such curve, though single readings can be large; an effect the other way counts as inactive or inconclusive. Potency is read from the fitted curve at half-maximal effect.
SMILES,L3MBTL1 inh,HP1b chromo inh,BAZ2B block,G9a inh,JMJD2A Tudor inh,Sfp PPTase inh
C=CCn1c(SCc2nc3ccccc3c(=O)[nH]2)nc2scc(C3CC3)c2c1=O,?,15%,8%,-3%,-9%,56µM*
Cc1ccc(N(C(C)C(=O)Nc2ccccc2C(=O)N2CCOCC2)S(C)(=O)=O)cc1C (stereo not drawn),5%,12%,10%,-6%[12.7 µM],-6%,7%
CCC(=O)N1CCc2cc(S(=O)(=O)NC(CC(C)C)C(=O)NCc3cccc(OC)c3)ccc21 (stereo not drawn),.,31%,.,3%[59 µM],-15%,.
Cc1ccc(/C=C/C(=O)Nc2ccc([N+](=O)[O-])cc2)o1,3%,14%,50µM*,28µM*,-8%,14µM*
COc1ccc(C2CC(c3ccccc3)=NN2c2ccc(S(N)(=O)=O)cc2)cc1OC (stereo not drawn),54%,63%,15%,.,17%,89µM*
O=C(c1ccccc1)N1CCN(Cc2ccccc2Br)CC1,-2%,?,50µM*,?,5µM*,-25%
CC(=O)N/N=C(\N)c1nonc1N,.,28%,-5%,.,?,89µM*
COc1ccc2nc(-c3ccccn3)[nH]c2c1,.,45%,?,35µM*,-13%,-23%
CCOC(=O)CN1C(=O)S/C(=C\c2ccc(-c3cccc(C(=O)O)c3C)o2)C1=O,.,18%,.,.,-2%,.
Cc1ccc(N2CC(C(=O)Nc3nnc(SCC(N)=O)s3)CC2=O)cc1 (stereo not drawn),.,38%,-8%,40µM*,-15%,0%
C=CCNC(=O)c1cc(Cl)cc(Cl)c1,.,-7%,-4%,-3%,45µM*,11%
CC(NC(=O)/C=C/c1ccco1)c1nc2ccccc2n1Cc1c(Cl)cccc1Cl (stereo not drawn),-13%,-5%,8%,8%[59 µM],4%,50µM*
COc1ccc(OC)c(C2CC(=O)N3CN(c4ccccc4F)CSC3=C2C#N)c1 (stereo not drawn),.,14µM*,22µM*,2.2µM*,22µM*,?
COc1ccc2c(c1)c1nc3ccccc3nc1n2CCn1c(=O)oc2ccccc21,4%,55%,-4%,-10%[59 µM],-5%,8%
c1ccc(-c2nnc(N3CCCC3)nc2-c2ccccc2)cc1,.,35%,-10%,31%,-10%,-17%
CCC(=S)/C=C1\Sc2ccccc2N1CCCS(=O)(=O)O,?,?,?,.,28µM*,-104%
Cc1ccc(N2CCN(C(=O)c3cn(C)c4ccc(S(=O)(=O)N5CCCC5)cc4c3=O)CC2C)cc1 (stereo not drawn),.,7%,.,-5%[59 µM],?,.
CCCSc1ncc(Cl)c(C(=O)N2CCN(c3ccc(OC)cc3)CC2)n1,.,-11%,35µM*,10µM*,?,.
CCOC(=O)c1[nH]c(C)c(CCC(=O)N2CCN(c3cc(C)ccc3C)CC2)c1C,.,-2%[57 µM],?,-43%[59 µM],?,.
Cc1c(C(=O)N2CCC(C)CC2)c(S(=O)(=O)NCc2ccccc2)c(C)n1C,.,27%,-9%,10%[59 µM],-16%,.
NC(=O)CSc1nnc(NC(=O)C2CC(=O)N(c3ccc(F)cc3)C2)s1 (stereo not drawn),.,19%,?,.,-22%,?
COc1ccc(/C=N/n2c(=S)n(C)c3ccccc32)cc1OC,.,-3%,?,?,?,1%
Cc1ccc(S(=O)(=O)N2CCc3nc(COc4ccccc4)c4c(c3C2)CO[C@@H](C)C4)cc1,.,.,.,.,.,6%
COc1ccc(/C=C(\C#N)c2nc3ccccc3[nH]2)cc1O,1%,5%,-29%,?,?,4%
O=C(NC(=S)NC1CCCc2ccccc21)c1ccco1 (stereo not drawn),-7%,34%,-31%,-35%,-6%,-16%
SMILES,L3MBTL1 inh,HP1b chromo inh,BAZ2B block,G9a inh,JMJD2A Tudor inh,Sfp PPTase inh
Cc1cccc(OCc2n[nH]c(=S)n2C2CCCCC2)c1,-1%,5%,-31%,1.8µM*,?,6%
Cc1ccc(S(=O)(=O)Nc2ccc(Nc3ccccc3)cc2)cc1,-14%,-14%,?,.,?,-7%
O=C(C1CCCN(Cc2cc(Br)ccc2O)C1)N1CCCCC1 (stereo not drawn),.,-7%,50µM*,25µM*,7.9µM*,-15%
COc1ccc2[nH]c3c(=S)nc[nH]c3c2c1,-6%,-21%,-31%,3.5µM*,1.6µM*,50µM*
CCN(CC)c1ccc(NC(=O)Nc2cccc3ccccc23)cc1,.,-10%,?,3.2µM*,-24%,-21%
O=C(O)CSCC(=O)N1N=C2/C(=C/c3ccccc3)CCCC2C1c1ccccc1 (stereo not drawn),.,4%,-13%,50µM*,-24%,0%
C=C(C)CNC(=S)Nc1cccc(N)n1,-5%,9%,?,1.3µM*,-21%,-4%
CCC(=O)OCC(=O)[C@@]1(OC(=O)CC)[C@@H](C)C[C@H]2[C@@H]3CCC4=CC(=O)C=C[C@]4(C)[C@@]3(F)[C@@H](O)C[C@@]21C,.,.,.,10%[59 µM],.,-4%
COc1ccc(NC(=S)NNc2ccc(S(=O)(=O)Nc3ccccc3C(=O)O)cc2[N+](=O)[O-])cc1,?,11µM*,7.1µM*,.,?,79µM*
COCCNc1nc(C)nc2c1nc(-c1ccccc1)n2CC1CCN(C)CC1,.,.,.,.,.,28%
CC(NC(=O)c1ccco1)C(c1cccs1)N1CCN(c2ccc(F)cc2)CC1 (stereo not drawn),-15%,-15%,50µM*,50µM*,-35%,2%
CCOC(=O)c1cc(OC(=O)c2ccc(C)cc2)n(-c2ccccc2)n1,.,89%,13%,53%[59 µM],-12%,.
N#C/C(=C\c1ccc(OCc2ccccc2)cc1)C(N)=O,.,?,1%,-28%,14µM*,-19%
O=C1CNC(=O)N1c1ccc(Cl)cc1,.,49%,1%,-4%,-16%,15%
COc1cc(/C=C/c2ccc3c([N+](=O)[O-])cccc3n2)ccc1OCC(=O)O,.,45%,?,7%[12.7 µM],?,17%
Cc1ccc(CSc2nc3ccncc3[nH]2)cc1,.,34%,11%,6%,-12%,0%
CC(=O)N1CCc2c(sc3c2c(=O)n(-c2ccccc2)c(=O)n3CC(=O)c2ccc(Cl)cc2)C1,.,18%,4%,2%[59 µM],-12%,.
CC(=O)c1c(O)c2cccc3c2n(c1=O)CCC3,.,56%,-4%,14%,-10%,-6%
Cc1ccc(S(=O)(=O)N2CCCCC2)cc1NC(=O)COC(=O)Cc1cccc2ccccc12,-3%,5%,1%,-11%[59 µM],-14%,6%
COc1ccc(-c2nn(-c3ccccc3)cc2/C=N/O)cc1OC,.,55%,-23%,-28%,-15%,13%
O=C(COC(=O)c1ccccc1Nc1ccccc1)NCc1ccccc1,-5%,46%,3%,50µM*,1%,10%

# Screening data from PubChem BioAssay.
